# Measurements taken from the supplement of paper PMC10849652.
# Of roughly 7,900 targets only a part is listed; those with a hit were picked by preference. About 0.6% of all pairs of compound and target were hits. Values without a mark were called inactive.
# Compound: CC1=C(C(CC(=O)N1)C2=CC=C(C=C2)C(F)(F)F)C(=O)NC3=C(C=C4C(=C3)C=NN4)F
# Test: log2 fold change, soluble protein after heating vs DMSO (PISA); higher = thermal stabilisation; K562 cells, 10 uM, 30 min; active = over 0.2 and 3.5 SD of the protein, either way, in both replicates (recomputed)
# Outline: (§1)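 K562 cells at 2×10^6 cells/mL were exposed to 10 μM compound for 30 min, then aliquots were heated for 3 min across 48°C-58°C, pooled, and extracted in PBS containing 0.5% NP-40 at 4°C. The supernatant after 21,000xg for 90 min was taken as soluble protein and measured by TMTpro 16plex LC-MS/MS with channel sums equalised. Thermal stability is reported relative to control samples, with values from duplicates. Fold changes are given on a log2 scale.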
# Sequence of UniProt O00231 (O00231 whole entry, looked up): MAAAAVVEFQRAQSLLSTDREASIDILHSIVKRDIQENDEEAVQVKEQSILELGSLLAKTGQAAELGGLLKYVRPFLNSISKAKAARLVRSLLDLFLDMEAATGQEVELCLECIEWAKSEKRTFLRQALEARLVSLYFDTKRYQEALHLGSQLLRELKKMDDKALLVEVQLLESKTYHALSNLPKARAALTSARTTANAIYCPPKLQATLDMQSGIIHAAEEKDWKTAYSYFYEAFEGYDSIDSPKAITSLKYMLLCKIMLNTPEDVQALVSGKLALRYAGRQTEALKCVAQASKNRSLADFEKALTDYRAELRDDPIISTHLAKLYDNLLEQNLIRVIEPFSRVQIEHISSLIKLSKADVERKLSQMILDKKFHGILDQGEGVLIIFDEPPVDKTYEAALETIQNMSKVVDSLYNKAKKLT
# Sequence of UniProt Q00577 (Q00577 whole entry, looked up): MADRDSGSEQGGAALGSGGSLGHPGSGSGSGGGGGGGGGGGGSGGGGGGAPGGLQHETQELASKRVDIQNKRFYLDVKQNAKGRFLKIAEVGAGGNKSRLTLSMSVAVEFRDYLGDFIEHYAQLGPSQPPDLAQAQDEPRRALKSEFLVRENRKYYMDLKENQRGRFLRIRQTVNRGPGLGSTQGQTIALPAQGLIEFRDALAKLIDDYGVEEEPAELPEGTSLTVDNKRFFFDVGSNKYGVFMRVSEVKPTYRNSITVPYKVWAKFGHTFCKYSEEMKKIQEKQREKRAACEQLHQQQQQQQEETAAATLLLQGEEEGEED
# Sequence of UniProt Q8NBL1 (Q8NBL1 whole entry, looked up): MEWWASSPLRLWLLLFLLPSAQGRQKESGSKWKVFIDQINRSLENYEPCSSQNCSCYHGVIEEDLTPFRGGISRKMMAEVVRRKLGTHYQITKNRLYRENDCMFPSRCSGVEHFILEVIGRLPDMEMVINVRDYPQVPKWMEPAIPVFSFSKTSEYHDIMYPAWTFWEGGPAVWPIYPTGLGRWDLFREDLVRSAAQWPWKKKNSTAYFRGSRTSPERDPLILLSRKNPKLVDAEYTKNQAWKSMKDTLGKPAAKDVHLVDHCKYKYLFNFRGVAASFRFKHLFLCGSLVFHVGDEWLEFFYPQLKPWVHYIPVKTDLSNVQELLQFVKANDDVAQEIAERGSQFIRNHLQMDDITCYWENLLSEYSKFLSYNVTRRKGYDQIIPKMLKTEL
# Sequence of UniProt P28072 (P28072 whole entry, looked up): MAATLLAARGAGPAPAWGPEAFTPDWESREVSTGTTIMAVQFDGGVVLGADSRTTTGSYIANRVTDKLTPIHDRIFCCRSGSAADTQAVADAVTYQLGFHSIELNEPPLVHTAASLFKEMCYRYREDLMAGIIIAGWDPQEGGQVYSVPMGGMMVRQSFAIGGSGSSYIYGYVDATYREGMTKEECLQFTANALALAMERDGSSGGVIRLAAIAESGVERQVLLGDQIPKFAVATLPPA
# Sequence of UniProt Q9UPN7 (Q9UPN7 whole entry, looked up): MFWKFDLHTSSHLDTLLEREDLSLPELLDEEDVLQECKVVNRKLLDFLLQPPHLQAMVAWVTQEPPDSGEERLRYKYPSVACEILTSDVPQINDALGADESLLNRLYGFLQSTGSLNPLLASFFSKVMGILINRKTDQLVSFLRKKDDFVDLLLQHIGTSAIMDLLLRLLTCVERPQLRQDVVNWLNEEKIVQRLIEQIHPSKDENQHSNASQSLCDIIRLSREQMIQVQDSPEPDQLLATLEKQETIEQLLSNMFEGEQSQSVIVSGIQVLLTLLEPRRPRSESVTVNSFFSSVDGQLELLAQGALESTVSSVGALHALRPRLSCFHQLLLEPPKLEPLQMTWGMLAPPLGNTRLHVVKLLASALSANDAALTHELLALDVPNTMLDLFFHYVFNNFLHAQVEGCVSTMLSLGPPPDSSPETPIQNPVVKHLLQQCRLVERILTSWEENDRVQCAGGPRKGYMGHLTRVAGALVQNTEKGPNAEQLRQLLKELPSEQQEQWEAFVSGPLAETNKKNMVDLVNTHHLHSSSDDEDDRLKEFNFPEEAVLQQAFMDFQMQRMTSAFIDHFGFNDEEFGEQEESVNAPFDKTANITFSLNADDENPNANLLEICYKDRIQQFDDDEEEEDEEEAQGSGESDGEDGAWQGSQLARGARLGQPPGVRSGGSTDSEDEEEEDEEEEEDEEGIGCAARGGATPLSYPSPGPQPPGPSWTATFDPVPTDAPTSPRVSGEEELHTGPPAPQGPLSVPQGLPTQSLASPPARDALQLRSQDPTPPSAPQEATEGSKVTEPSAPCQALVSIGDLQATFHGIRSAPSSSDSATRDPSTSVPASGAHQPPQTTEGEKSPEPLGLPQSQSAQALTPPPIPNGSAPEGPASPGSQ
# Sequence of UniProt Q92871 (Q92871 whole entry, looked up): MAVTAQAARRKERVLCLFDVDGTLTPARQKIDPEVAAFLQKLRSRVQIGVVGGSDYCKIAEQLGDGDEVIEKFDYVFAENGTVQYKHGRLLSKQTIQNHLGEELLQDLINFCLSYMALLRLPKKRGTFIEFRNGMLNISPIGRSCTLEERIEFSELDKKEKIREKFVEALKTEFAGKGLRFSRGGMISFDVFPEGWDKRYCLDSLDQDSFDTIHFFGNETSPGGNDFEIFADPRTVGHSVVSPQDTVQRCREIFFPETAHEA
# Sequence of UniProt Q14997 (Q14997 whole entry, looked up): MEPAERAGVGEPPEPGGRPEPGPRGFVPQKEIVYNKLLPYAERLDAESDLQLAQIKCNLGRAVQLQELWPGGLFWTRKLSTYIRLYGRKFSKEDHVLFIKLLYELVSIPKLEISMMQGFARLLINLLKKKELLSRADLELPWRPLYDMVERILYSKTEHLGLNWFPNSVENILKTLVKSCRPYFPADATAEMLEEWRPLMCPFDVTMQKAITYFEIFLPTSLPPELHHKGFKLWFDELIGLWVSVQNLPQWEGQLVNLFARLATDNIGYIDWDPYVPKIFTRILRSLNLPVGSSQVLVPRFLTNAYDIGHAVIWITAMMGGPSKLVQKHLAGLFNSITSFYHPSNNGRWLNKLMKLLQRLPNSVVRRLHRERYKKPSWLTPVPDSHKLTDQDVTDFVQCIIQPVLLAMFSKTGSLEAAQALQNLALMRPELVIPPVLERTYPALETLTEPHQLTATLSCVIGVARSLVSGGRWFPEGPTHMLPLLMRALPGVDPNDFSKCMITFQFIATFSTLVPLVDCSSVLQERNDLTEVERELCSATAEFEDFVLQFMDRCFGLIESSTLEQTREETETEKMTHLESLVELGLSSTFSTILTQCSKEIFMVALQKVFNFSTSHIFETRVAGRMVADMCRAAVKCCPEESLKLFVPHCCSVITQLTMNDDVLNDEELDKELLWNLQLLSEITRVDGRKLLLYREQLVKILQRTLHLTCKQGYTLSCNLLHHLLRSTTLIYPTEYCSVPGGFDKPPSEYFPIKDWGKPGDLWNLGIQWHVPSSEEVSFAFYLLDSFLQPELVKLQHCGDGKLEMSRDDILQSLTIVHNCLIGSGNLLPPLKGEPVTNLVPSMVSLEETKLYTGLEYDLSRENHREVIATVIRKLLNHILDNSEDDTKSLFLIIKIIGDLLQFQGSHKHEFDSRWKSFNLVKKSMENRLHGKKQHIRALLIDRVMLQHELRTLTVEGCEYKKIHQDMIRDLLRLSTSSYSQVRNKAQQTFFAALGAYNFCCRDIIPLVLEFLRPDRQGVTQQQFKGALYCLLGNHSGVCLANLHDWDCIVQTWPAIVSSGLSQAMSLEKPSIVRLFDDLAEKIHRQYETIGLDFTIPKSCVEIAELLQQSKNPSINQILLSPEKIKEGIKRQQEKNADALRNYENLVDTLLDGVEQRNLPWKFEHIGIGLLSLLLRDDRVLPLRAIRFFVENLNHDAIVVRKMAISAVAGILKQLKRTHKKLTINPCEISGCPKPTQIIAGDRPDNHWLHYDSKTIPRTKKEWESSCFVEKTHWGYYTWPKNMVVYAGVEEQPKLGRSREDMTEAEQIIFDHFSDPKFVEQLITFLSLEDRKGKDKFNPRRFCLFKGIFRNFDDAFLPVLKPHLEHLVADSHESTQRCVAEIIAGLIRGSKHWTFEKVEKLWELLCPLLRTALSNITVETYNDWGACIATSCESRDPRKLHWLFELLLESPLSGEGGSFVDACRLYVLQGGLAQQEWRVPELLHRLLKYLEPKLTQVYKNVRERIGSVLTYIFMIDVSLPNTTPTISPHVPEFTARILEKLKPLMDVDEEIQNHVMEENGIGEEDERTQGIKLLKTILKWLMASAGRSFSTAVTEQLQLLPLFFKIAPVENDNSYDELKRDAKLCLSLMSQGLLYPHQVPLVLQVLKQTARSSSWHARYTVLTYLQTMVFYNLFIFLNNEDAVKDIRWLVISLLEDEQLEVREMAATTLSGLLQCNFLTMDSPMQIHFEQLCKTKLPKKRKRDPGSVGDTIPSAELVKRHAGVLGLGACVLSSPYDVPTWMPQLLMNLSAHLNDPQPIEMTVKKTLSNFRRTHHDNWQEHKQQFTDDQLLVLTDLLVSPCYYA
# Sequence of UniProt Q96A00 (Q96A00 whole entry, looked up): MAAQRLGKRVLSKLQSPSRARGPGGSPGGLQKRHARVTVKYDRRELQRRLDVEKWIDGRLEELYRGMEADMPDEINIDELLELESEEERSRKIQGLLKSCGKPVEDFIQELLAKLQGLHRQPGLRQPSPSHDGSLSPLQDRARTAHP
# Sequence of UniProt P06454 (P06454 whole entry, looked up): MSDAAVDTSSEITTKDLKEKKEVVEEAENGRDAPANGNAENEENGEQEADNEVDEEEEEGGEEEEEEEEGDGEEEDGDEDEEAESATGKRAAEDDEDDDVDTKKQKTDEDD
# Sequence of UniProt Q12974 (Q12974 whole entry, looked up): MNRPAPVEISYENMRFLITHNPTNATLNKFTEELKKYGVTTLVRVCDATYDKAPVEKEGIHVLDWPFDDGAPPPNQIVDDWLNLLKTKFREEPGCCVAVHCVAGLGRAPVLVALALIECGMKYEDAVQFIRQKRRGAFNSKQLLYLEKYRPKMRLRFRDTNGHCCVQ
row,Target,log2 fold change
1,PLIN2 (UniProt Q99541),-0.031
2,PCGF2 (UniProt P35227),-0.119
3,PRKAR1B (UniProt P31321),-0.079
4,PSMB6 (UniProt P28072),0.046
5,PGGHG (UniProt Q32M88),-0.124
6,PTGFRN (UniProt Q9P2B2),0.006
7,PLCL1 (UniProt Q15111),-0.086
8,PURA (UniProt Q00577),-0.005
9,PPT1 (UniProt P50897),0.018
10,PKN2 (UniProt Q16513),-0.025
11,PTPMT1 (UniProt Q8WUK0),0.043
12,PTMA (UniProt P06454),0.063
13,POGLUT1 (UniProt Q8NBL1),0.009
14,POLR2C (UniProt P19387),-0.016
15,PRPF38B (UniProt Q5VTL8),-0.007
16,PSMA3 (UniProt P25788),-0.02
17,PJA2 (UniProt O43164),0.05
18,PTP4A2 (UniProt Q12974),0.191

row,Target,log2 fold change
1,PCYT1B (UniProt Q9Y5K3),0.058
2,PPP1R14A (UniProt Q96A00),0.01
3,PIK3CB (UniProt P42338),-0.026
4,POLD3 (UniProt Q15054),-0.091
5,PSMD11 (UniProt O00231),0.011
6,PMM1 (UniProt Q92871),0.02
7,PIP4P2 (UniProt Q8N4L2),0.028
8,PIGT (UniProt Q969N2),0.018
9,POLR2I (UniProt P36954),0
10,PPP6R1 (UniProt Q9UPN7),0.003
11,PRKCQ (UniProt Q04759),0.024
12,POLR1A (UniProt O95602),0.052
13,PRPSAP2 (UniProt O60256),0.033
14,PSME4 (UniProt Q14997),0.023
15,PPM1G (UniProt O15355),-0.121
16,PRKAR2B (UniProt P31323),-0.075
17,PKN1 isoform 2 (UniProt Q16512),-0.002
18,PRCP (UniProt P42785),0.012

# Compound: CC1=C(C2=C(C=C1)C(=O)C3=CC=CC=C3N2CCCN)C
# Test: as above
# Outline: as §1
row,Target,log2 fold change
1,PLIN2 (UniProt Q99541),-0.022
2,PCGF2 (UniProt P35227),0.107
3,PRKAR1B (UniProt P31321),-0.104
4,PSMB6 (UniProt P28072),0
5,PGGHG (UniProt Q32M88),-0.027
6,PTGFRN (UniProt Q9P2B2),0.028
7,PLCL1 (UniProt Q15111),-0.193
8,PURA (UniProt Q00577),-0.792 (active)
9,PPT1 (UniProt P50897),-0.06
10,PKN2 (UniProt Q16513),-0.016
11,PTPMT1 (UniProt Q8WUK0),-0.057
12,PTMA (UniProt P06454),-0.021
13,POGLUT1 (UniProt Q8NBL1),0.016
14,POLR2C (UniProt P19387),-0.025
15,PRPF38B (UniProt Q5VTL8),0.159
16,PSMA3 (UniProt P25788),-0.014
17,PJA2 (UniProt O43164),-0.308 (active)
18,PTP4A2 (UniProt Q12974),-0.164

row,Target,log2 fold change
1,PCYT1B (UniProt Q9Y5K3),-0.12
2,PPP1R14A (UniProt Q96A00),-0.073
3,PIK3CB (UniProt P42338),0.041
4,POLD3 (UniProt Q15054),0.013
5,PSMD11 (UniProt O00231),0.037
6,PMM1 (UniProt Q92871),0.049
7,PIP4P2 (UniProt Q8N4L2),0.033
8,PIGT (UniProt Q969N2),0.01
9,POLR2I (UniProt P36954),0.324
10,PPP6R1 (UniProt Q9UPN7),-0.041
11,PRKCQ (UniProt Q04759),0.018
12,POLR1A (UniProt O95602),-0.14
13,PRPSAP2 (UniProt O60256),0.063
14,PSME4 (UniProt Q14997),0.105
15,PPM1G (UniProt O15355),-0.002
16,PRKAR2B (UniProt P31323),0.022
17,PKN1 isoform 2 (UniProt Q16512),0.047
18,PRCP (UniProt P42785),-0.101
